Screening data deposited in PubChem BioAssay by several laboratories.
In the library only some 28% were active in any assay of this set; here they are far more common.
D1 mod – D1 CRE-luciferase signal change, two-sided – cell-based, HEK293 D1, dopamine EC30, D1 allosteric modulator project, primary screen | 58,000 tested, 5.9% active | AID 641, 2007 | dopamine EC30 potentiation; actives deviate in either direction | D(1A) dopamine receptor (Homo sapiens), P21728 | B-score at 10 µM;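 active means luminescence count or its row- and column-corrected plate score outside the 99.7% band of the plate's sample wells, on either side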
CYP2C19 inhib – blockers of cytochrome P450 2C19 activity – biochemical, luminescence, ADME assay, primary screen. CYP2C19 Supersomes, luciferin-H EGE luminescence, 30 min. 96,000 tested, 21% active. inhibition, % at 5 µM. P33261;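 active means CYP2C19 inhibition above a set limit at 5 µM in the primary screen, cut at about 50% in these data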;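 further: plate controls were negative control wells for no effect and 2.5 mM tranylcypromine positive control for full effect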
Target sequence (P33261 whole entry, looked up): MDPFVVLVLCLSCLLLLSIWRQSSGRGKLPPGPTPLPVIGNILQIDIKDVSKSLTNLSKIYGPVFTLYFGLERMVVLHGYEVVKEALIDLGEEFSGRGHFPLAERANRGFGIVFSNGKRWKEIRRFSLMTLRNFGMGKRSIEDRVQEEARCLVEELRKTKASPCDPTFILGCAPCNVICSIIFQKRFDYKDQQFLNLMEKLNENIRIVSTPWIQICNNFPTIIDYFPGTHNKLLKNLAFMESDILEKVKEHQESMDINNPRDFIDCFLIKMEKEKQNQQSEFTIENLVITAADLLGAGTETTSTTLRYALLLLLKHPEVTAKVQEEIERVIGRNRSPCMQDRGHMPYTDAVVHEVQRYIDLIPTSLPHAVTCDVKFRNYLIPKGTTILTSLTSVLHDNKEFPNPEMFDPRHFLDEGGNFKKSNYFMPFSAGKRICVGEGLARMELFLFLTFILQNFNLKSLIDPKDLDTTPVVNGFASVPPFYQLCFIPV
DAT uptake mod – changed hDAT dopamine uptake under cocaine IC80, either direction, primary screen, cocaine antagonist project, cell-based, LLC-PK1 hDAT, [14C]-dopamine uptake, MLSMR; Sodium-dependent dopamine transporter (Homo sapiens), Q01959; LLC-PK1 hDAT cells, [14C]-dopamine uptake with cocaine IC80; actives deviate in either direction; 110,000 tested, 1.3% active; B-score at 10 µM;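 active means Z score or B-score, a plate-position-corrected score, falls beyond the plate's 99.7% confidence bounds, in either direction; inactive means both scores lie inside the 99.7% bounds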;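 further: scored against the spread of the other compound wells on the same plate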
CYP2C19 activ – human CYP2C19 activators, primary screen, biochemical, luminescence | 96,000 tested, under 10 active | recombinant CYP2C19, luciferin-H EGE luminescence; stronger effect = higher value; 0 = fully inhibited enzyme, 1 = untreated enzyme | activation factor at 5 µM;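 active means activation factor of at least 2 at 5 µM in the primary screen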;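 further: 0 = wells with 2.5 mM tranylcypromine and 1 = vehicle-only wells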
CYP2C9 inhib – blockers of cytochrome P450 2C9 activity – biochemical, luminescence, ADME assay, primary screen. P11712. CYP2C9 Supersomes, luciferin-H conversion. inhibition, % at 5 µM. 96,000 tested, 20% active. AID 777, 2007;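 active means blocking of liver enzyme CYP2C9 beyond about 50% at 5 µM, limit read from the data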
CYP2C9 act – human CYP2C9 activators, primary screen, biochemical, luminescence | Cytochrome P450 2C9 (Homo sapiens), P11712 | recombinant CYP2C9, luciferin-H conversion; stronger effect = higher value; factor 1 = untreated enzyme, 0 = blocked | activation factor at 5 µM | 96,000 tested, 1.4% active;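 active means activation factor of 2 or more for CYP2C9 at a 5 µM dose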;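 further: 0 = sulfaphenazole-blocked wells and 1 = vehicle-only wells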
D1 PAM confirm – D1 receptor positive allosteric modulators, retest, confirmation, cell-based, HEK293 D1, CRE-luciferase, duplicate; shares compounds with D1 mod; 2,200 tested, 88% active; dopamine EC30 potentiation; stronger effect = higher value; luminescence at 10 µM;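 active means luminescence in either of two replicates above the same-plate mean plus 3 SD of the low-dose dopamine control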
D1 no dopamine – D1 receptor agonism without dopamine, confirmation, mechanism study for D1 allosteric modulator project, cell-based, HEK293 D1, CRE-luciferase, secondary assay 1; shares compounds with D1 mod; 1,900 tested, 0.8% active; AID 646, 2007; luminescence, no dopamine; stronger effect = higher value; luminescence at 10 µM; in the data active means luminescence above about 3900
Isoprot counter – isoproterenol response counter-screen activity for D1 modulators; AID 647; shares compounds with D1 mod; calls only at 10 µM; HEK293 D1 CRE-luciferase, isoproterenol EC30 counter-screen; 2,200 tested, 63% active;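 active means luminescence in either replicate above plate mean of wells with a partly effective reference agonist dose plus 3 SD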;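 further: isoproterenol raises cAMP through native beta-adrenoceptor Gs so signal bypasses D1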
An asterisk follows results filed as active; i = inactive; · = no result shown; + = active, no number.

SMILES | D1 mod | CYP2C19 inhib | DAT uptake mod | CYP2C19 activ | CYP2C9 inhib | CYP2C9 act | D1 PAM confirm | D1 no dopamine | Isoprot counter
Cn1c(=O)c2c(nc(Oc3ccccn3)n2C)n(C)c1=O | 0.3 | -7 | · | 1.1 | -2 | 1 | · | · | ·
CC(C)c1ccc(-c2nc(N3CCCCC3)[nH]c(=O)c2C#N)cc1 | 5.5* | · | -0.24 | · | · | · | 19464* | 1772 | i
CCOC(=O)C1CCN(S(=O)(=O)c2cc(Br)cc3c2N(C(C)=O)C(C)C3)CC1 (stereo unspecified) | 4.6* | 93* | 0.52 | 0.1 | 79* | 0.2 | 8392* | 1388 | +
CC(=O)Oc1c(Cl)c(N2CCOCC2)c(OC(C)=O)c2ccccc12 | 3.1* | 52* | -0.2 | 0.5 | 26 | 0.7 | 5620* | 1464 | i
Cc1cc(NCCCn2ccnc2)n2c(nc3ccccc32)c1C#N | 3.9* | 77* | -0.018 | 0.2 | 83* | 0.2 | 7832* | 1564 | i
COc1ccc(C(=O)n2nc(-c3ccccc3)nc2N)cc1OC | 6.1* | 32 | 0.25 | 0.7 | 15 | 0.8 | 15096* | 1896 | +
O=C(NC1CCCCC1)c1cccc(Cn2cc(Cl)cn2)c1 | · | 3 | -0.011 | 1 | 12 | 0.9 | · | · | ·
Cc1c(C(=O)OCC(C)C)[nH]c2c1C(=O)CC(c1ccco1)C2 (stereo unspecified) | 5.8* | 10 | -1.2 | 0.9 | 38 | 0.6 | 12056* | 1616 | i
CCC(=O)Nc1cc2c(cc1C(=O)c1ccccc1)OCCO2 | 13* | 22 | 0.073 | 0.8 | -12 | 1.1 | 15532* | · | +
Cc1ccc2cc3c(nc2c1)N(Cc1ccco1)CC3 | 0.4 | 9 | -0.18 | 0.9 | 5 | 1 | · | · | ·
Cc1ccc(C)c(-n2c(Cc3cc(=O)[nH]c(=O)[nH]3)nnc2SC(C)C)c1 | 0.099 | -2 | -0.025 | 1 | 2 | 1 | · | · | ·
COc1ccc(CCn2c(C)cc3c(c2=O)C(c2ccc4c(c2)OCO4)C(C#N)=C(N)O3)cc1OC (stereo unspecified) | 11* | 44 | 2.6* | 0.6 | 44 | 0.6 | 14224* | 1632 | +
COc1cc(NC(=O)c2ccc3c(c2)OCO3)c2ncccc2c1 | · | · | -1.7 | · | · | · | · | · | ·
O=C(NCCNC(=O)C(c1ccccc1)c1ccccc1)c1ccco1 | 5.3* | 66* | 0.79 | 0.3 | 51* | 0.5 | 6392* | · | i
Cn1c(=O)c2c(nc(SCCCC#N)n2Cc2c(F)cccc2Cl)n(C)c1=O | 5.8* | 14 | 0.1 | 0.9 | 59* | 0.4 | 7192* | 1824 | +
Cc1nn(C)c(C)c1NC(=O)Nc1cccc(C(F)(F)F)c1 | · | 4 | -0.47 | 1 | 3 | 1 | · | · | ·
COc1ccccc1CNS(=O)(=O)c1c(C)noc1C | 0 | 43 | -0.74 | 0.6 | 23 | 0.8 | · | · | ·
Cc1ccc(S(=O)(=O)N(C)Cc2ccc(-c3nnco3)cc2)cc1 | · | 48 | -0.048 | 0.5 | 16 | 0.8 | · | · | ·
Cc1c(NC(=O)/C=C/c2cn(-c3ccccc3)nc2-c2ccccc2)c(=O)n(-c2ccccc2)n1C | · | 13 | 1.7 | 0.9 | 37 | 0.6 | · | · | ·
COC(=O)c1cn(-c2ccccc2)nc1C(=O)OC | 18* | 7 | 1.3 | 0.9 | -1 | 1 | 20700* | 1688 | +
CCOc1ccc(-c2noc(CCC(N)=O)n2)cc1OCC | 11* | -11 | 2.1 | 1.1 | -10 | 1.1 | 16532* | 1780 | +
COc1ccccc1C(=O)Nc1c2c(nn1-c1cccc(C)c1C)CS(=O)(=O)C2 | 6.6* | -2 | -1.3 | 1 | -8 | 1.1 | 14916* | 1716 | +
CCCCn1c(SCC2CCCCO2)nc2cc(S(N)(=O)=O)ccc21 (stereo unspecified) | 0.97 | 7 | 1.8 | 0.9 | 46 | 0.5 | · | · | ·
C/C(=C\[C@@H](NP(=O)(c1ccccc1)c1ccccc1)c1ccccc1)CO[Si](c1ccccc1)(c1ccccc1)C(C)(C)C | · | · | 0.29 | · | · | · | · | · | ·
CCCCNCC(=O)Nc1sc(C)c(C)c1C(=O)OCC | · | · | 0.074 | · | · | · | · | · | ·
SMILES | D1 mod | CYP2C19 inhib | DAT uptake mod | CYP2C19 activ | CYP2C9 inhib | CYP2C9 act | D1 PAM confirm | D1 no dopamine | Isoprot counter
Cn1cnnc1SCC(=O)N1CCc2ccccc21 | · | -2 | -1.3 | 1 | -14 | 1.1 | · | · | ·
COc1ccc(C(C(=O)NC2CCCC2)N(Cc2ccccc2)C(=O)CNC(=O)c2ccco2)cc1 (stereo unspecified) | · | 31 | -0.2 | 0.7 | -1 | 1 | · | · | ·
COc1ccc(Cn2nnc3c(=O)[nH]c(C4CCCN(C(=O)c5ccccc5)C4)nc32)cc1 (stereo unspecified) | 4.3* | · | 2.2 | · | · | · | 10456* | 1612 | i
Cc1onc(-c2ccccc2)c1C(=O)Oc1cccnc1 | 6.7* | 51* | 0.052 | 0.5 | 18 | 0.8 | 13128* | 1560 | +
CCCN1C(=O)c2ccccc2NC1c1ccc(OC)cc1O (stereo unspecified) | 4.4* | 81* | 0.082 | 0.2 | 46 | 0.5 | 4884 | 1664 | i
CCC(Sc1nc2ccccc2s1)C(=O)Nc1cc(C)on1 (stereo unspecified) | · | · | -0.031 | · | · | · | · | · | ·
Cc1c(NS(=O)(=O)CC23CCC(CC2=O)C3(C)C)c(=O)n(-c2ccccc2)n1C (stereo unspecified) | 3.3* | 55* | 0.78 | 0.5 | -5 | 1 | 6536 | 1760 | i
COC(=O)c1ccccc1NC(=O)COc1ccccc1 | 5.8* | 53* | -0.38 | 0.5 | 2 | 1 | 14156* | 1628 | +
COc1ccc(CCNS(=O)(=O)c2ccc3c(c2)OCCO3)cc1OC | 5.2* | 84* | 0.68 | 0.2 | 46 | 0.5 | 11256* | 1696 | i
COc1ccccc1Nc1nc(N)nc(CSc2nncn2C)n1 | 12* | 3 | -0.073 | 1 | -9 | 1.1 | 6088 | · | i
COc1cccc(Cn2nnc(C(=O)NCCc3ccc(Cl)cc3)c2N)c1 | · | 1 | 1.5 | 1 | 3 | 1 | · | · | ·
CCC(C)Sc1nc2c(c(=O)[nH]c(=O)n2C)n1CCc1ccccc1 (stereo unspecified) | 21* | · | -0.41 | · | · | · | 20608* | 1572 | +
Cc1cccc(N2CCN(C(=O)CSCc3c(C)noc3C)CC2)c1C | -1.5 | 8 | · | 0.9 | 33 | 0.7 | · | · | ·
C=CCn1c2ccccc2c2nnc(SCN3C(=O)c4ccccc4C3=O)nc21 | 9.9* | 90* | -0.015 | 0.1 | 79* | 0.2 | 16236* | 1984 | +
